# Results filed as inconclusive are left out. Where a call stands in place of a potency, no number is given. The source made the active and inactive calls. Calls come from the whole dose curve; as a rule, active = well fitted curve in the direction sought with a large enough effect; inconclusive = small, poorly fitted or top-dose-only effect, or another doubt; inactive = no such curve, though single readings can be large; an effect the other way counts as inactive or inconclusive.
# How the values were obtained:
# [1] = target: Phospholipid hydroperoxide glutathione peroxidase GPX4 (Homo sapiens) (UniProt P36969); assay: Primary qHTS Assay for Inhibitors of Recombinant Selenoprotein Glutathione Peroxidase 4 (GPX4) (AID 1845192); note: nearly all actives have a fitted effect of over 65% in size; for activity change, negative = inhibition: series mostly up to about 50 µM
# Method in brief: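 Steps: GPX4 plus compound, 30 min RT; add GR/GSH/NADPH master mix; start with cumene hydroperoxide; read 340/450 nm fluorescence at 0 and 15 min. Finals were 200 nM GPX4, 1 mM GSH, 0.5 mM CHP, 0.5 mM NADPH, 100 nM GR.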
# [2] = Quantitative High-Throughput drug screen in 47 multiple myeloma cell lines against the NCATS MIPE library collection: FR4_PLB cell viability assay (AID 1918924; note: nearly all actives have a fitted effect of over 35% in size; note: potency is the fitted concentration of half-maximal effect)
# Method in brief: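 We plated 500 myeloma cells per well, pinned in MIPE 4.0 compounds, and incubated for 48 hours at 37C. ATP was then quantified with CellTiter-Glo, with DMSO and media-only wells defining 100% and 0%.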
# [3] = Quantitative High-Throughput drug screen in 47 multiple myeloma cell lines against the NCATS MIPE library collection: Delta47_JCRB cell viability assay (AID 1918925; note: nearly all actives have a fitted effect of over 45% in size; note: potency is the fitted concentration of half-maximal effect)
# Method in brief: (§1)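 Primary qHTS used for cherry-picking: cells at 500/well, library compounds for 48 h (37C, 5% CO2), luminescent ATP assay.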
# [4] = Quantitative High-Throughput drug screen in 47 multiple myeloma cell lines against the NCATS MIPE library collection: EJM_DSMZ cell viability assay (AID 1918926; note: nearly all actives have a fitted effect of over 30% in size; note: potency is the fitted concentration of half-maximal effect)
# Method in brief: as §1
# [5] = Quantitative High-Throughput drug screen in 47 multiple myeloma cell lines against the NCATS MIPE library collection: AMO1_DSMZ cell viability assay (AID 1918927; note: nearly all actives have a fitted effect of over 30% in size; note: potency is the fitted concentration of half-maximal effect)
# Method in brief: as §1
# [6] = target: Luciferin 4-monooxygenase (Photinus pyralis) (UniProt P08659); assay: Primary firefly luciferase (FLuc) qHTS assay for identification of artifact compounds. (AID 1845220); conditions: outcome: dose series up to 54.1 µM; note: nearly all actives have a fitted effect of over 60% in size; for activity change, negative = inhibition: series mostly up to about 54 µM
# Method in brief: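 Titrated compounds were incubated 15 min at RT, protected from light, with luciferin and ATP at 10 uM; reaction started with 10 nM FLuc, luminescence imaged at 5 min, and concentration-response fitted by Hill equation.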
# [7] = Primary fluorescence-based thiol-reactive (MSTI) qHTS assay for identification of artifact compounds. (AID 1845221); note: nearly all actives have a fitted effect of over 65% in size; note: potency is the fitted concentration of half-maximal effect
# Method in brief: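 Compounds were incubated 1 h at room temperature in the dark with the MSTI probe (4 uM) in PBS pH 7.4, 2% DMSO. Signals were normalized between Acetyl-MSTI and MSTI.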
# [8] = tested on: Nanoluciferase (engineered Oplophorus gracilirostris luciferase); assay: Primary Nanoluciferase (NLuc) qHTS assay for identification of artifact compounds. (AID 1845222);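 note: NLuc secreted into diluted conditioned medium of S16 cells; series mostly up to about 54 µM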
# Method in brief: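 qHTS format, against NLuc in S16 cell-conditioned medium. Nano-Glo substrate 1:100 was added after 15 min at room temperature. Luminescence was taken after a further 5 min.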
# [9] = Primary redox qHTS assay for identification of artifact compounds. (AID 1845223); note: potency is the fitted concentration of half-maximal effect
# Method in brief: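 Redox-cycling detection via DTT (250 uM final) oxidation coupled to Amplex Red (25 uM)/HRP (250 mU/mL) in HBSS. 15 min preincubation plus 30 min after DTT, room temperature. Ex/Em 525/598 nm; 4-parameter Hill fit against DMSO and 10 uM DA3003.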
# Phospholipid hydroperoxide glutathione peroxidase GPX4 (Homo sapiens), sequence (P36969 whole entry, looked up): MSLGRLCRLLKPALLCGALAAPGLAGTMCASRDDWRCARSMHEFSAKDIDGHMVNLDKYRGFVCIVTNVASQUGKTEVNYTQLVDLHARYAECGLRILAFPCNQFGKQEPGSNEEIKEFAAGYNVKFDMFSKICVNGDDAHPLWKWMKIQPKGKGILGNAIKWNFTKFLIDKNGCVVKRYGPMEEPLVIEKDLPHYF
smiles,measurement,setting,value
CN1CCN(c2c(F)cc3c(=O)c(C(=O)O)cn(CCF)c3c2F)CC1,Potency,[1],inactive
same,Potency,[2],inactive
same,Potency,[3],inactive
same,Potency,[4],inactive
same,Potency,[5],inactive
NC(=O)c1cccnc1,Potency,[1],inactive
same,Potency,[2],inactive
same,Potency,[4],inactive
same,Potency,[5],inactive
CS(=O)(=O)c1ccc([C@@H](O)[C@@H](CO)NC(=O)C(Cl)Cl)cc1,Potency,[1],inactive
same,Potency,[2],inactive
same,Potency,[4],inactive
same,Potency,[5],inactive
NC(N)=NC(N)=NCCc1ccccc1,Potency,[1],inactive
same,Potency,[3],9.35 µM (active)
same,Potency,[4],4.69 µM (active)
CC(C)C[C@H](NC(=O)[C@H](CCc1ccccc1)NC(=O)CN1CCOCC1)C(=O)N[C@@H](Cc1ccccc1)C(=O)N[C@@H](CC(C)C)C(=O)[C@@]1(C)CO1,Potency,[1],inactive
same,Potency,[2],0.0083 µM (active)
same,Potency,[3],0.001 µM (active)
same,Potency,[4],0.0105 µM (active)
same,Potency,[5],0.0066 µM (active)
CN(C)CCc1c[nH]c2ccc(C[C@H]3COC(=O)N3)cc12,Potency,[1],inactive
same,outcome,[6],inactive
same,Potency,[7],inactive
same,outcome,[8],inactive
same,Potency,[9],inactive
same,Potency,[2],inactive
same,Potency,[3],inactive
same,Potency,[4],inactive
same,Potency,[5],inactive
Oc1c(Cl)cc(Cl)c2cccnc12,Potency,[1],inactive
same,Potency,[2],18.7 µM (active)
same,Potency,[3],23.5 µM (active)
same,Potency,[4],6.62 µM (active)
same,Potency,[5],10.5 µM (active)
COc1cc(NCc2ccc3nc(N)nc(N)c3c2C)cc(OC)c1OC,Potency,[1],inactive
same,Potency,[2],16.6 µM (active)
same,Potency,[3],18.7 µM (active)
same,Potency,[4],8.33 µM (active)
same,Potency,[5],0.935 µM (active)
COc1ncnc(NS(=O)(=O)c2ccc(N)cc2)c1OC,Potency,[1],inactive
same,Potency,[2],inactive
same,Potency,[3],inactive
same,Potency,[4],inactive
same,Potency,[5],inactive
CC(C)OC(=O)C(C(=O)OC(C)C)=C1SC=CS1,Potency,[1],inactive
same,Potency,[2],inactive
same,Potency,[3],inactive
same,Potency,[4],inactive
same,Potency,[5],inactive
CC1=NN(c2ccccc2)C(=O)C1,Potency,[1],inactive
same,outcome,[6],inactive
same,Potency,[7],8.44 µM (active)
same,outcome,[8],inactive
same,Potency,[9],3.36 µM (active)
same,Potency,[2],inactive
same,Potency,[3],inactive
N[C@@H](C(=O)N[C@@H]1C(=O)N2C(C(=O)O)=C(Cl)CS[C@H]12)c1ccccc1,"activity change, negative = inhibition",[1],3.64% [at 9.73 µM] (inactive)
same,Potency,[3],inactive
same,Potency,[4],inactive
same,Potency,[5],inactive
C[C@]12C=CC(=O)C=C1CC[C@@H]1[C@@H]2C(=O)C[C@@]2(C)[C@H]1CC[C@]2(O)C(=O)CO,Potency,[1],inactive
same,Potency,[2],inactive
same,Potency,[4],inactive
same,Potency,[5],inactive
CNCC[C@H](Oc1cccc2ccccc12)c1cccs1,Potency,[1],inactive
same,Potency,[2],3.72 µM (active)
same,Potency,[3],2.35 µM (active)
same,Potency,[4],0.935 µM (active)
same,Potency,[5],26.4 µM (active)
CNC(=O)c1cc(Oc2ccc(NC(=O)Nc3ccc(Cl)c(C(F)(F)F)c3)cc2)ccn1,Potency,[1],inactive
same,outcome,[6],inactive
same,Potency,[7],inactive
same,outcome,[8],inactive
same,Potency,[9],inactive
same,Potency,[2],20.9 µM (active)
same,Potency,[3],16.6 µM (active)
same,Potency,[4],18.7 µM (active)
same,Potency,[5],5.26 µM (active)
Cn1nnc2c(C(N)=O)ncn2c1=O,Potency,[1],inactive
same,Potency,[2],inactive
same,Potency,[4],inactive
same,Potency,[5],inactive
N[C@@H](Cc1ccc(O)c(O)c1)C(=O)O,Potency,[1],inactive
same,Potency,[2],inactive
same,Potency,[4],inactive
Cc1nnc(NS(=O)(=O)c2ccc(N)cc2)s1,Potency,[1],inactive
same,Potency,[2],inactive
same,Potency,[5],1.87 µM (active)
COc1cc(NS(=O)(=O)c2ccc(N)cc2)nc(OC)n1,Potency,[1],inactive
same,Potency,[2],inactive
same,Potency,[3],inactive
same,Potency,[4],inactive
same,Potency,[5],inactive
C[C@@H]1CN(c2c(F)c(N)c3c(=O)c(C(=O)O)cn(C4CC4)c3c2F)C[C@H](C)N1,Potency,[1],inactive
same,Potency,[4],inactive
same,Potency,[5],inactive
Cn1c(=O)c2c(ncn2CC(O)CO)n(C)c1=O (stereo unspecified),Potency,[1],inactive
same,Potency,[2],inactive
same,Potency,[3],inactive
same,Potency,[4],inactive
same,Potency,[5],inactive
NC(=O)N1c2ccccc2CC(=O)c2ccccc21,Potency,[1],inactive
same,Potency,[2],inactive
same,Potency,[3],inactive
same,Potency,[5],inactive
CC(C)(C#N)c1cc(Cn2cncn2)cc(C(C)(C)C#N)c1,Potency,[1],inactive
same,Potency,[2],inactive
same,Potency,[4],inactive
same,Potency,[5],inactive
CCn1cc(C(=O)O)c(=O)c2cc(F)c(N3CCN(C)CC3)cc21,Potency,[1],inactive
same,Potency,[2],inactive
same,Potency,[3],inactive
same,Potency,[4],inactive
Cc1cccc(Nc2ccncc2S(=O)(=O)NC(=O)NC(C)C)c1,Potency,[1],inactive
same,Potency,[2],inactive
same,Potency,[3],inactive
same,Potency,[4],inactive
same,Potency,[5],inactive
CNNCc1ccc(C(=O)NC(C)C)cc1,Potency,[1],inactive
same,Potency,[4],inactive
same,Potency,[5],inactive
COc1nc(N)nc2c1ncn2[C@@H]1O[C@H](CO)[C@@H](O)[C@@H]1O,Potency,[1],inactive
same,Potency,[2],inactive
same,Potency,[3],inactive
same,Potency,[5],inactive
CCOCC(O)COc1ccc(NC(=O)CC[S+](C)C)cc1 (stereo unspecified),Potency,[1],inactive
same,Potency,[2],inactive
same,Potency,[3],inactive
same,Potency,[4],inactive
same,Potency,[5],inactive
